# hgDAF12 agonist = H. glycines DAF-12 receptor agonists, primary screen, cell-based, luminescence, HEK293, GAL4 fusion, UAS-luciferase | Nuclear hormone receptor DAF-12 (Heterodera glycines), GAL4 fusion | HEK293 GAL4-hgDAF12 UAS-luciferase reporter, agonist luminescence; normalized to butyrate control | activation, % at 6.8 µM | actives 1.8% (n = 370,000) | AID 687014, 2013;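 active = activation above a cutoff set at the mean of all screened compounds plus 3 SD, cut at about 10% in these data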;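 also: 0% = DMSO wells and 100% = sodium butyrate wells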
# ssDAF12 agonist = S. stercoralis DAF-12 nuclear receptor activators, primary screen, cell-based, luminescence, HEK293, GRIP1 co-expression, lit1-tk-luc | actives 1% (n = 370,000) | HEK293 ssDAF-12/GRIP1 lit1-tk-luc reporter; % of 3 µM dafachronic acid response | Nuclear hormone receptor DAF-12 (Strongyloides stercoralis) | activation, % at 6.8 µM | AID 652126, 2013;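 active = activation above the mean over all tested compounds plus 3 SD, cut at about 0.9% in these data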;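 also: 0% = DMSO-only wells and 100% = 3 µM delta7-dafachronic acid wells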
# DAX1 inh-1 = DAX1 (NR0B1) inhibitors on StAR promoter, primary screen, cell-based, luminescence, SF-1 (NR5A1), full-length DAX-1 | HEK293T StAR-luciferase reporter, SF-1/DAX-1 repression relief | inhibition, % at 6.8 µM | actives 1.1% (n = 370,000);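 active = inhibition above the mean over all tested compounds plus 3 SD, cut at about 3.6% in these data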;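 also: 0% = DAX-1 cells with DMSO and 100% = cells lacking DAX-1 with DMSO; higher inhibition means more luminescence from relief of DAX-1 repression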
# DAX1 inh-2 = DAX1 (NR0B1) inhibitors, primary screen, cell-based, HEK293, Gal4-DAX1, luciferase luminescence; Nuclear receptor subfamily 0 group B member 1 (Homo sapiens), P51843; HEK293 Gal4-DAX1 luciferase reporter; inhibition, % at 6.75 µM; actives 0.99% (n = 340,000);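 active = inhibition above the mean over all tested compounds plus 3 SD, cut at about 4.2% in these data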;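 also: 0% = DAX1-transfected cells with DMSO and 100% = empty-vector control cells with DMSO; inhibition shows as a rise in luminescence from relieved DAX1 repression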
# hcDAF-12 act = H. contortus DAF-12 nuclear receptor activators, primary screen, cell-based, luminescence, HEK293, lit1-tk-luc reporter | HEK293 hcDAF-12 lit1-tk-luc reporter; 0% DMSO, 100% Δ7-dafachronic acid | activation, % at 6.8 µM | actives 1.4% (n = 370,000) | AID 652067, 2013;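 active = activation above the mean of all tested compounds plus 3 SD, cut at about 5.5% in these data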;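 also: 100% = response to 3 µM Δ7-dafachronic acid high control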
# DAX1 conf = DAX1 (NR0B1) inhibitors relieving SF-1 repression, confirmation, cell-based, luminescence, HEK293T, full-length DAX-1, SF-1 activated StAR promoter | shares compounds with DAX1 inh-1 | HEK293T StAR-promoter luciferase reporter, SF-1/DAX-1 repression | inhibition, % at 6.8 µM | actives 87% (n = 2,400) | AID 652134, 2013;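 active = inhibition above the average of every tested compound plus 3 SD, cut at about 3.8% in these data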;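 also: 0% = DAX-1 cells with DMSO and 100% = no DAX-1 control cells with DMSO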
# SF1 mutant ctr = StAR reporter signal changes without DAX1, counter-screen for DAX1 inhibitor project, cell-based, luminescence, AF-2 mutant SF-1, transactivation | shares compounds with DAX1 inh-1 | actives 78% (n = 2,400) | HEK293 StAR-luciferase, SF-1 AF2 mutant | inhibition, % at 6.8 µM | AID 652136, 2013;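 active = inhibition above the mean of all tested compounds plus 3 SD, cut at about 3% in these data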;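 also: 0% = DAX-1 transfected cells with DMSO and 100% = cells without DAX-1 with DMSO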
# LXRb hcDAF ctr = LXR agonists, Gal4 luciferase reporter, confirmation, counter-screen for hcDAF-12 agonist project, cell-based, luminescence, HEK293, H. contortus campaign | shares compounds with hcDAF-12 act | HEK293 Gal4-LXR tk-luc reporter, 24 h; normalized: DMSO 0%, positive control 100% | activation, % at 6.8 µM | 3,400 tested, under 10 active;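 active = mean percent activation of the reporter above a cutoff set as the average over tested compounds plus their standard deviation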
# Target sequence (P55055 whole entry, looked up, the tested form may be a part): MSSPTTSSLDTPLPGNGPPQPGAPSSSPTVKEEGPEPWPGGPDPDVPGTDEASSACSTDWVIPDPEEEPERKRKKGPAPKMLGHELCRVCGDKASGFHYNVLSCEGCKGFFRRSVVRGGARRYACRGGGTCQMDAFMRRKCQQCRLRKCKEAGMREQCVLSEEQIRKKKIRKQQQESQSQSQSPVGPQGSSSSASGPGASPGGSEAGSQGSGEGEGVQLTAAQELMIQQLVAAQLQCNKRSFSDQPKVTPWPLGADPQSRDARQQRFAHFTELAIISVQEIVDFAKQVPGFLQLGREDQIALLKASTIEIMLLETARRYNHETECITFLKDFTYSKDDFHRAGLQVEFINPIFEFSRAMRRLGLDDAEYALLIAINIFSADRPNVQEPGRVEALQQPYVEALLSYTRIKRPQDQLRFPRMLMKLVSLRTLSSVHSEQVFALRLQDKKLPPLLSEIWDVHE
# hcDAF12 conf = H. contortus DAF-12 receptor agonists, confirmation, cell-based, luminescence, HEK293, lit1-tk-luc, triplicate. shares compounds with hcDAF-12 act. HEK293 hcDAF-12 lit1-tk-luc reporter; % of Δ7-dafachronic acid response. activation, % at 6.8 µM. actives 61% (n = 3,400);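 active = mean activation across triplicate tests above the threshold derived from the earlier primary screen, cut at about 5.5% in these data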;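 also: 0% = DMSO only wells and 100% = 3 µM Δ7-dafachronic acid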
# hgDAF12 conf = H. glycines DAF-12 receptor agonists, confirmation, cell-based, luminescence, HEK293, GAL4-LBD fusion. HEK293 GAL4-hgDAF12 luciferase reporter, agonist mode; percent of butyrate response. shares compounds with hgDAF12 agonist. activation, % at 6.8 µM. actives 80% (n = 3,300);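 active = mean activation over triplicate wells above the hit cutoff derived from the earlier primary screen, cut at about 11% in these data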;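 also: 0% = DMSO low control and 100% = 2 mM sodium butyrate high control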
# LXR ag 2 = LXR agonists, Gal4 luciferase reporter, confirmation, counter-screen for hgDAF-12 agonist project, cell-based, luminescence, HEK293, H. glycines campaign | shares compounds with hgDAF12 agonist | 24 h | activation, % at 6.8 µM | 3,300 tested, under 10 active | AID 743051, 2013;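 active = mean activation of the triplicate above a set limit carried over from the primary screen, none filed active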
# Starred values were filed as active, the others as inactive; · = no result given. Rows were chosen to be rich in hits. Some 4.1% of all compounds tested hit in one or more screens of this group.
SMILES,hgDAF12 agonist,ssDAF12 agonist,DAX1 inh-1,DAX1 inh-2,hcDAF-12 act,DAX1 conf,SF1 mutant ctr,hgDAF12 conf,LXR ag 2,others
CCOc1ccc(CCNC(=O)C2CCCCC2)cc1OCC,-1,-2,·,·,-3,·,·,·,·,
O/N=C/c1ccn(-c2ccc(Br)cc2)c1,14*,0,5.6*,4.5*,1,5.9*,3,10,0,
c1ccc2sc(NN=C3CCCCCC3)nc2c1,13*,1,5.2*,1,12*,5.4*,1,6,1,LXRb hcDAF ctr=2;hcDAF12 conf=11*
Cc1[nH]c2ccccc2c1/C=N/Nc1nc(N2CCCCC2)nc(N2CCCCC2)n1,-2,-2,0,0,1,·,·,·,·,
Cc1ccnc(NC(=O)c2ccc3c(c2)OCO3)c1,18*,-1,4.9*,-1,6.3*,7.0*,3.7*,11*,1,
OCCNc1nc(-c2ccccc2)c2cc(Cl)ccc2n1,-1,-1,0,0,-1,·,·,·,·,
O=C(Nc1ccc2c(c1)CCC2)Nc1ccccc1F,16*,1,16*,0,8.6*,13*,8.5*,22*,1,LXRb hcDAF ctr=2;hcDAF12 conf=8.6*
O=C(Nc1ncccc1O)c1ccc2c(c1)OCCO2,60*,1.3*,33*,8.1*,7.2*,42*,22*,57*,1,LXRb hcDAF ctr=2;hcDAF12 conf=4
CCOC(=O)N1CCN(C(=O)C[C@H]2C[C@@]3(C(=O)OC)C(=C[C@H](C4CCCC4)O[C@@H]3C)N(CCC3=CCCCC3)C2=O)CC1,1,0,0,·,-1,·,·,·,·,
CC1CCN(C(=O)c2ccccc2SCC(=O)NCC2CCCCC2)CC1,1,0,0,-1,-1,·,·,·,·,
O=C(Nc1ccc(Cl)c(Cl)c1)C1CCN(c2nnc(-n3cccc3)s2)CC1,3,-2,0,·,0,·,·,·,·,
COCCOCCn1c(/C=C/c2ccccc2)nc2ccccc21,13*,0,6.2*,4,3,14*,6.8*,15*,1,
O=C(N=Nc1c(O)[nH]c2ccccc12)c1ccc(CN2CCOCC2)cc1,2,-1,1,2,-1,·,·,·,·,
CC(C)CCNC(=O)C1(C)CCN1Cc1ccc(-c2ccccn2)cc1 (configuration not stated),-1,-2,-2,·,-3,·,·,·,·,
CCOC(=O)[C@]12CCCC=C1N(Cc1ccc(OC)cc1)C(=O)[C@@H]2CC(=O)NCCC(C)C,4,-1,-2,·,-3,·,·,·,·,
Cc1ccc(C2=NN3C(C2)c2ccccc2OC32C(=O)Nc3ccccc32)cc1 (configuration not stated),25*,2.2*,5.3*,2,19*,9.9*,9.4*,20*,1,LXRb hcDAF ctr=1;hcDAF12 conf=8.3*
C(=N\NC1=Nc2cccc3cccc1c23)/c1ccccc1,23*,4.5*,6.6*,5.7*,18*,13*,9.5*,27*,1,LXRb hcDAF ctr=2;hcDAF12 conf=21*
Cc1nc(-c2ccccc2)nc(-c2ccccc2)n1,1,-1,0,0,2,·,·,·,·,
COc1ccc2c(c1OC)C(=O)N(c1cccc(C(F)(F)F)c1)C2,19*,0,5.1*,2,5.7*,13*,4.4*,15*,0,
CCCC(=O)Nc1nc2nc(-c3ccccc3)cc(-c3ccccc3)n2n1,-2,-1,0,0,-1,·,·,·,·,
c1ccc(-c2cc(-c3ccccc3)on2)cc1,18*,1.7*,5.7*,3,12*,18*,12*,18*,1,LXRb hcDAF ctr=1;hcDAF12 conf=8.0*
O=C(NC1CCCCC1)c1ccc(-c2ccccc2F)o1,20*,2.0*,8.7*,1,10*,18*,6.2*,19*,1,LXRb hcDAF ctr=1;hcDAF12 conf=6.1*
c1ccc(-c2cn3ccccc3n2)cc1,14*,0,5.0*,2,8.9*,12*,8.7*,15*,1,LXRb hcDAF ctr=1;hcDAF12 conf=7.4*
CCc1cc(C(=O)Nc2ncccc2O)sc1C,20*,1,20*,-1,6.4*,21*,9.0*,25*,1,
Cc1ccc2cc(CCNC(=O)c3cccs3)c(=O)[nH]c2c1C,19*,-1,5.6*,3,4,6.8*,3.7*,18*,1,
NCc1csc(Nc2ncccn2)n1,3,-1,1,·,-1,·,·,·,·,
